Assay outcomes from PubChem.
Vif-A3F inh: inhibitors of Vif-A3F interaction; HeLa A3F-eYFP + Vif (tagged APOBEC3F with the HIV-1 protein that degrades it), YFP fluorescence increase; Potency, µM (titrated, usually from 46.1 µM); hit rate 0.2% among 390,000; AID 602313; note: nearly all actives have a fitted effect of over 65% in size
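HeLa cells stably expressing Vif plus C-terminally eYFP-tagged A3F were seeded, incubated overnight at 37 deg C, dosed with compound, incubated overnight again at 37 deg C. Yellow fluorescence (Ex 488/Em 500-530) reported blocked Vif-mediated A3F-eYFP degradation.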
Giardia killer: kills Giardia lamblia. Giardia lamblia trophozoite viability. hit rate 0.15% among 340,000. activity change, % at 7.66 µM, hits read low. AID 540267; in the data active = activity change below about -80%; inconclusive = between about -30% and that limit;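 note: parasites exposed to compound for two days anaerobically before the ATP read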
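Trophozoites 100 cells/well + cpd; 48 hrs, 37 deg C, anaerobic. ATPLite 1-Step added, 15-30 min RT, luminescence read (ATP-based viability).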
MCF10A rereplic: DNA re-replication induction in MCF 10a cells; Potency, µM (titrated, usually from 46.1 µM), actives largely listed as activators; MCF 10A DNA re-replication, Hoechst nuclear intensity, 48 h; hit rate 2.9% among 350,000; AID 624296; note: nearly all actives have a fitted effect of over 50% in size
Vif-APOBEC3G blk: Vif-A3G binding inhibition | HeLa A3G-eYFP + Vif (tagged APOBEC3G with the HIV-1 protein that degrades it), YFP fluorescence, overnight | AID 602310 | Potency, µM (doses to about 46.1 µM), hits mostly inhibitors | Q9HC16 | hit rate 0.076% among 410,000; note: nearly all actives have a fitted effect of over 60% in size
Target sequence (Q9HC16 whole entry, looked up): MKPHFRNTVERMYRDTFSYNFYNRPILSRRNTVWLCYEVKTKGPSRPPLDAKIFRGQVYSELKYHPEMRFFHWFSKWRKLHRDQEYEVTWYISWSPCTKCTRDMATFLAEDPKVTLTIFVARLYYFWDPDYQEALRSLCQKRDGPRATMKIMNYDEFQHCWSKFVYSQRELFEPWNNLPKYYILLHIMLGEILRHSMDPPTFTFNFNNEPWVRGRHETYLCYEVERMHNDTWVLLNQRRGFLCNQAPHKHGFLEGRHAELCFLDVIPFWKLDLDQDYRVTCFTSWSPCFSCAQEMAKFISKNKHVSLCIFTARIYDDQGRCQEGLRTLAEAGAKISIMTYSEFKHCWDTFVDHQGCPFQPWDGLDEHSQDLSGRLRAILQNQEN
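HeLa cells stably expressing Vif and C-terminally eYFP-tagged A3G, seeded overnight at 37 deg C, then exposed to compound by pintool overnight at 37 deg C. Rise in yellow fluorescence (Ex 488/Em 500-530, Acumen) marks blocked Vif-driven A3G degradation.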
SW480 rerep: DNA re-replication induction in SW480 cells | SW480 DNA re-replication, Hoechst DNA content imaging, 48 h | hit rate 1.8% among 340,000 | Potency, µM (series often up to 46.1 µM), hits mostly activators | AID 624297; note: nearly all actives have a fitted effect of over 55% in size
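DNA re-replication was detected as more nuclei of elevated Hoechst intensity after 48 hr exposure to compound (23 nL pinned per well of 250 cells).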
IL-1B inflam inh: inflammasome signaling inhibition, IL-1 beta readout. THP-1 LPS/ATP IL-1B secretion, AlphaLISA, 16 h; hits give low values. hit rate 4.7% among 360,000. activity change, % at 57.5 µM; in the data active = activity change below about -50%; inconclusive = mostly about -30% to -49%
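THP-1 cells pretreated 1 hr with compounds (up to 57.5 uM final), then stimulated with LPS (250 ng/mL final) plus ATP (1.25 mM final); secreted IL-1B measured by AlphaLISA after 16 hr, decreased signal indicating inhibition.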
Each line names hits and unclear results; the compound was inactive in the other large screens; ! = not active in a repeat. Most compounds without a hit are left out; they make up all but 6.9% or so of the library. Unless noted, calls come from the whole dose curve; as a rule, active = well fitted curve in the direction sought with a large enough effect; inconclusive = small, poorly fitted or top-dose-only effect, or another doubt; inactive = no such curve, though single readings can be large; an effect the other way counts as inactive or inconclusive.

S=P(NCCSCc1ccccc1)(N1CC1)N1CC1	MCF10A rereplic 15µM, SW480 rerep 9.2µM
COC(=O)c1ccc(COC(=O)c2nn(C)c(=O)c3ccccc23)cc1	none
Cc1ccc(-n2c(/C=C\c3ccc(F)c(F)c3)nc3ccccc3c2=O)c(C)c1	none (no result: Giardia killer, MCF10A rereplic, SW480 rerep, IL-1B inflam inh)
CCc1ccc(N2NC(=O)/C(=C/C=C/c3ccco3)C2=O)cc1	MCF10A rereplic 21µM
CC(C)c1ccc(Oc2cccc3c2S(=O)(=O)N(C2CCCC2)CC(COCc2ccccc2)O3)cc1 (configuration not stated)	none
CN1C[C@H](C(=O)N[C@]2(C)O[C@@]3(O)[C@@H]4CCCN4C(=O)[C@H](Cc4ccccc4)N3C2=O)CC2c3cccc4[nH]cc(c34)C[C@H]21 (some centres not stated)	MCF10A rereplic inconclusive, SW480 rerep 0.35µM!
CCc1ccc(N2C(=O)NC(=O)/C(=C\C=C\c3ccco3)C2=O)cc1	Vif-A3F inh inconclusive, MCF10A rereplic 23µM, Vif-APOBEC3G blk inconclusive, SW480 rerep 18µM, IL-1B inflam inh -96
CCOc1ccc(CCNC(=O)c2ccc(-n3c(C)cc4c3CCCC4)cc2)cc1OCC	Vif-A3F inh inconclusive (no result: Giardia killer, MCF10A rereplic, SW480 rerep, IL-1B inflam inh)
N#Cc1ccccc1NC(=O)c1cccn(Cc2ccccc2)c1=O	none (no result: Giardia killer, MCF10A rereplic, SW480 rerep, IL-1B inflam inh)
N#Cc1cc2c(nc1SCC(=O)Nc1ccc(F)c(Cl)c1)C1CCN2CC1	none (no result: Giardia killer, MCF10A rereplic, SW480 rerep, IL-1B inflam inh)
CCC12CN3CC(CC)(CN(C1)C3c1c(C)[nH]c(=O)[nH]c1=O)C2=O (configuration not stated)	none (no result: Giardia killer, MCF10A rereplic, SW480 rerep, IL-1B inflam inh)
O=C1CC2OCC=C3CN4CCC56c7ccccc7N1C5[C@H]2[C@H]3C[C@H]46 (some centres not stated) (tested in a mixture with another compound)	none (no result: Vif-A3F inh, Giardia killer, MCF10A rereplic, Vif-APOBEC3G blk, IL-1B inflam inh)
O=C(c1ccc2c3c(cccc13)CC2)C1CCCN(Cc2ncc[nH]2)C1 (configuration not stated)	MCF10A rereplic inconclusive, IL-1B inflam inh inconclusive
O=C1NC(=O)N(c2ccccc2)C(=O)/C1=C\C=C\c1ccccc1	MCF10A rereplic 23µM, Vif-APOBEC3G blk inconclusive, SW480 rerep 3.3µM, IL-1B inflam inh -98
CN1C(=O)/C(=C\c2ccc(Br)s2)C(=O)NC1=S	Vif-A3F inh inconclusive, MCF10A rereplic inconclusive, SW480 rerep inconclusive, IL-1B inflam inh -99
CCn1c(O)c(/C=N/NC(=O)c2ccccc2)c(=O)n(CC)c1=S	MCF10A rereplic inconclusive, SW480 rerep 18µM
O=c1[nH]cnc2nc(-c3ccc(N(CCCl)CCCl)cc3)[nH]c12	MCF10A rereplic 15µM, SW480 rerep 9.2µM
CCc1ccc(OCC(=O)N2CCN(CCc3ccncc3)CC2)cc1	none (no result: Giardia killer, MCF10A rereplic, SW480 rerep, IL-1B inflam inh)
COc1ccc(CCNC(=O)c2c(N)n(CCN3CCOCC3)c3nc4ccccc4nc23)cc1	MCF10A rereplic inconclusive, SW480 rerep 16µM, IL-1B inflam inh inconclusive
COc1cc(C(=O)NN=Cc2ccc(N(CCCl)CCCl)cc2)cc(OC)c1OC	MCF10A rereplic 16µM, SW480 rerep 18µM
CSc1ccccc1C(=O)C1CCCN(Cc2cccc(C)n2)C1 (configuration not stated)	SW480 rerep inconclusive, IL-1B inflam inh -75
CCOc1ccc(N2C(=O)/C(=C/c3ccco3)C(=O)NC2=S)cc1	SW480 rerep inconclusive
Cc1cc(/C=C2/C(=O)NC(=O)N(C)C2=O)c(C)n1-c1ccccc1	none
O=c1[nH]c(=O)n(CCC2=CCCCC2)c(O)c1/C=N/N1CCOCC1	none
COc1ccc(-c2nc3ccc(C(=O)N4CCC5(CC4)OCCO5)cc3nc2-c2ccc(OC)cc2)cc1	MCF10A rereplic inconclusive, SW480 rerep 23µM
COCCNC(=O)c1c(N)n(Cc2ccco2)c2nc3ccccc3nc12	none
c1ccc(CCN2CCOCC2)cc1	none (no result: Vif-A3F inh, Giardia killer, MCF10A rereplic, SW480 rerep, IL-1B inflam inh)
N#Cc1cc2c(nc1SCC(=O)Nc1cc(Cl)cc(Cl)c1)C1CCN2CC1	MCF10A rereplic 2.3µM
CN1C2CC(OC(=O)C(CO)c3ccccc3)CC1C1OC12 (configuration not stated)	none
CCC1(O)C(=O)OCc2c1cc1n(c2=O)Cc2cc3c(N)cccc3nc2-1 (configuration not stated)	SW480 rerep inconclusive, IL-1B inflam inh -97
CC(C)C[C@H]1C(=O)N2CCCC2[C@]2(O)O[C@](NC(=O)[C@@H]3C=C4c5cccc6[nH]c(Br)c(c56)C[C@H]4N(C)C3)(C(C)C)C(=O)N12 (some centres not stated)	none (no result: Vif-A3F inh, Giardia killer, Vif-APOBEC3G blk, IL-1B inflam inh)
O=C1NC(=O)N(Cc2ccc(F)cc2)C(=O)/C1=C\C=C\c1ccco1	Vif-A3F inh 10µM, Giardia killer inconclusive, MCF10A rereplic 3.7µM, Vif-APOBEC3G blk inconclusive, SW480 rerep 8.2µM, IL-1B inflam inh -96
COc1ccc(C(=O)/C=C/c2cccs2)c(OC(=O)N2CCOCC2)c1	SW480 rerep inconclusive
CCCc1ccc(OCC(=O)Nc2ccc(Cl)cc2C(=O)c2ccccc2)cc1	none (no result: Giardia killer, MCF10A rereplic, SW480 rerep, IL-1B inflam inh)
COc1ccc(NC(=O)c2ccc(NC(=O)c3nc4nccc(C)n4n3)cc2)cc1	none
Cc1ccc(N2C(=O)NC(=O)/C(=C/C=C/c3ccco3)C2=O)cc1	Vif-A3F inh inconclusive, MCF10A rereplic 9.2µM, Vif-APOBEC3G blk inconclusive, SW480 rerep 16µM, IL-1B inflam inh -75
CN(C)C(=O)Oc1ccc(C(=O)c2ccccc2)cc1	none
O=C1NC(=S)N(c2ccccc2F)C(=O)/C1=C\c1cccs1	MCF10A rereplic inconclusive, Vif-APOBEC3G blk inconclusive, SW480 rerep inconclusive, IL-1B inflam inh -91
CN1C(=O)NC(=O)/C(=C/c2ccc([N+](=O)[O-])s2)C1=O	MCF10A rereplic inconclusive, SW480 rerep inconclusive
O=C1NC(=O)N(c2ccccc2)C(=O)/C1=C\c1ccc([N+](=O)[O-])s1	Vif-A3F inh inconclusive, MCF10A rereplic inconclusive, SW480 rerep 21µM, IL-1B inflam inh -69
CC(C)[C@H]1CC2C3CC=C4C[C@@H](O)CC[C@]4(C)C3CC[C@]2(C)[C@H]1O (some centres not stated)	MCF10A rereplic 18µM, SW480 rerep inconclusive
Cc1[nH]n(-c2ccccc2)c(=O)c1C(c1ccc([N+](=O)[O-])cc1)c1c(C)[nH]n(-c2ccccc2)c1=O	MCF10A rereplic 23µM
CC(C)(O)C(Cl)(Cl)Cl	none (no result: Vif-A3F inh, Giardia killer, Vif-APOBEC3G blk, IL-1B inflam inh)
CC(C)(C)n1cc(C(=O)c2ccc3ccccc3c2O)cn1	MCF10A rereplic inconclusive, IL-1B inflam inh -52
CCOc1ccc(N2C(=O)/C(=C\c3cccs3)C(=O)NC2=S)cc1	MCF10A rereplic inconclusive, Vif-APOBEC3G blk inconclusive, IL-1B inflam inh -99
Nc1c(C(=O)NCCc2ccccc2)c2nc3ccccc3nc2n1CCN1CCOCC1	IL-1B inflam inh -86
Cc1ccccc1N1C(=O)NC(=O)/C(=C/c2ccc(N3CCOCC3)o2)C1=O	Vif-A3F inh inconclusive, MCF10A rereplic inconclusive (no result: IL-1B inflam inh)
Cc1cc(C=C2C(=O)N(C)C(=S)N(C)C2=O)c(C)n1-c1cccnc1	IL-1B inflam inh -68
COc1ccc(CNC(=O)/C=C/c2ccc3[nH]cc(CCN(C)C)c3c2)cc1	SW480 rerep 3.2µM
